This is an account of results in PubChem BioAssay (NCATS).

Molecules are shown by their SMILES. Results filed as inconclusive are left out. Activity calls are given as the source filed them. Unless noted, calls follow the shape of the dose curve; as a rule, active = well fitted curve in the direction sought with a large enough effect; inconclusive = small, poorly fitted or top-dose-only effect, or another doubt; inactive = no such curve, though single readings can be large; an effect the other way counts as inactive or inconclusive.

The first experiment is described as follows: qHTS Assay for Identification of Small Molecule Agonists for NFkB Signaling Pathway. (AID 624478).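 Also: compounds tested together with TNF alpha at its EC50 of 10 pM; 0% is about no effect.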 As to conditions: NFkB pathway reporter cell assay, agonist mode, cells co-stimulated with 10 pM TNF alpha; series mostly up to 46.1 µM; activation: at the top concentration. The method in brief:
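ME-180 cervical carcinoma, stable NFkB-RE beta-lactamase reporter; 1000 cells/well, overnight attachment; cpd + TNF alpha 10 pM final, 5 h 37 C; LiveBLAzer 2 h RT; FRET 460/530 nm, ex 405 nm.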
(In qHTS, concentration-response curves come from the screen itself.)
Take `Nc1nc(Cl)nc2c1ncn2[C@H]1C[C@H](O)[C@@H](CO)O1`: the “activation” value was -2.58% [at 92.2 µM] (inactive).

Take `COc1cc2c(N3CCN(C(=O)Nc4ccc(OC(C)C)cc4)CC3)ncnc2cc1OCCCN1CCCCC1`: the “activation” value was 1.16% (inactive).

On to `Cc1cccc(-c2[nH]ncc2-c2ccc3ncccc3n2)n1`, for which the “activation” value was -1.36% [at 92.2 µM] (inactive).

As for `Cc1cccc(C#Cc2ccccc2)n1`, the “activation” value is -0.423% (inactive).

For `S=c1nc[nH]c2nc[nH]c12`, the “activation” value is -1.22% [at 92.2 µM] (inactive).

`CC(C)C[C@H](NC(=O)[C@H](Cc1ccccc1)NC(=O)c1cnccn1)B(O)O`: the “activation” value was -1.87% (inactive).

Consider `CCOC(=O)C1=C(O)C(=O)N(Cc2ccccc2)C1`, for which the “activation” value is 5.39% (inactive).

On to `COc1cc(Nc2c(C#N)cnc3cc(OCCCN4CCN(C)CC4)c(OC)cc23)c(Cl)cc1Cl`, for which the “activation” value was -1.41% (inactive).

Take `Cc1nc(Nc2ncc(C(=O)Nc3c(C)cccc3Cl)s2)cc(N2CCN(CCO)CC2)n1`: the “activation” value was 7.96% (inactive).

Regarding `C[C@@H](N)C1CCC(C(=O)Nc2ccncc2)CC1` (stereo partly specified), the “activation” value was -0.733% (inactive).

With `CCN(CCO)CCCC(C)Nc1ccnc2cc(Cl)ccc12` (stereo unspecified), the “activation” value is 0.268% (inactive).

As to `Cc1ccc(Nc2nccc(N(C)c3ccc4c(C)n(C)nc4c3)n2)cc1S(N)(=O)=O`, the “activation” value is 0.362% (inactive).

Turning to `Nc1cccc2c1CN(C1CCC(=O)NC1=O)C2=O` (stereo unspecified), the “activation” value is -3.02% [at 92.2 µM] (inactive).

Turning to `Cc1ccc(NC(=O)c2ccc(CN3CCN(C)CC3)cc2)cc1Nc1nccc(-c2cccnc2)n1`, the “activation” value was -0.889% (inactive).

Consider `CCN(CC)CCOc1ccc(Nc2ncc3cc(-c4c(Cl)cccc4Cl)c(=O)n(C)c3n2)cc1`, for which the “activation” value was 13.8% (inactive).

A further experiment is described as follows: qHTS Assay for Identification of Small Molecule Antagonists for NFkB Signaling Pathway. (AID 624479; calls by dose curve; also: potency is read from the fitted curve at half-maximal effect; as to activity change, negative = inhibition: % is scaled to controls: 0 for no effect and ±100 for the full control effect). As to conditions: NFkB pathway reporter cell assay, antagonist mode; series mostly up to 38.3 µM; activity change, negative = inhibition: at the top concentration.
With `Nc1nc(Cl)nc2c1ncn2[C@H]1C[C@H](O)[C@@H](CO)O1`, the “activity change, negative = inhibition” value was -17.7% [at 76.6 µM] (inactive).

Regarding `COc1cc2c(N3CCN(C(=O)Nc4ccc(OC(C)C)cc4)CC3)ncnc2cc1OCCCN1CCCCC1`, the “activity change, negative = inhibition” value was -11.5% (inactive).

As for `Cc1cccc(-c2[nH]ncc2-c2ccc3ncccc3n2)n1`, the Potency was 13.7 µM (active).

In the case of `Cc1cccc(C#Cc2ccccc2)n1`, the “activity change, negative = inhibition” value is -11.5% (inactive).

Turning to `S=c1nc[nH]c2nc[nH]c12`, the “activity change, negative = inhibition” value was 3.99% [at 76.6 µM] (inactive).

For `CC(C)C[C@H](NC(=O)[C@H](Cc1ccccc1)NC(=O)c1cnccn1)B(O)O`, the Potency was 0.0053 µM (active).

In the case of `CCOC(=O)C1=C(O)C(=O)N(Cc2ccccc2)C1`, the “activity change, negative = inhibition” value is -2.8% (inactive).

In the case of `Cc1nc(Nc2ncc(C(=O)Nc3c(C)cccc3Cl)s2)cc(N2CCN(CCO)CC2)n1`, the Potency is 16.8 µM (active).

As to `CCN(CCO)CCCC(C)Nc1ccnc2cc(Cl)ccc12` (stereo unspecified), the “activity change, negative = inhibition” value was -10.4% (inactive).

Consider `Cc1ccc(Nc2nccc(N(C)c3ccc4c(C)n(C)nc4c3)n2)cc1S(N)(=O)=O`, for which the Potency is 16.8 µM (active).

Take `Nc1cccc2c1CN(C1CCC(=O)NC1=O)C2=O` (stereo unspecified): the “activity change, negative = inhibition” value is -12.7% [at 76.6 µM] (inactive).

In the case of `CCN(CC)CCOc1ccc(Nc2ncc3cc(-c4c(Cl)cccc4Cl)c(=O)n(C)c3n2)cc1`, the Potency was 7.49 µM (active).

The nature of another experiment: Cell Proliferation Assay against the TMD8 Cell Line (AID 651645).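 Also: cells exposed to compound for 48 h before reading.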 As to conditions: TMD8 DLBCL cell line proliferation/viability; at 46.1 µM (top of the series) unless noted. The method in brief:
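TMD8 ABC DLBCL cells, 500 per well in phenol red-free RPMI with 5% FBS, were treated with compound by pin transfer and incubated 48 hours at 37C, 5% CO2. Viability was read by CellTiter-Glo luminescence, normalised to DMSO (100%) and 9.2 uM bortezomib (0%).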
For the compound `Nc1nc(Cl)nc2c1ncn2[C@H]1C[C@H](O)[C@@H](CO)O1`, the viability (% of control) was -0.421% [at 92.2 µM].

For `COc1cc2c(N3CCN(C(=O)Nc4ccc(OC(C)C)cc4)CC3)ncnc2cc1OCCCN1CCCCC1`, the viability (% of control) was 19.9%.

Turning to `Cc1cccc(-c2[nH]ncc2-c2ccc3ncccc3n2)n1`, the viability (% of control) stood at 76.5% [at 92.2 µM].

For the compound `Cc1cccc(C#Cc2ccccc2)n1`, the viability (% of control) is 116%.

As for `S=c1nc[nH]c2nc[nH]c12`, the viability (% of control) was 39.5% [at 92.2 µM].

Turning to `CC(C)C[C@H](NC(=O)[C@H](Cc1ccccc1)NC(=O)c1cnccn1)B(O)O`, the viability (% of control) was 1.72%.

Consider `CCOC(=O)C1=C(O)C(=O)N(Cc2ccccc2)C1`, for which the viability (% of control) stood at 104%.

In the case of `COc1cc(Nc2c(C#N)cnc3cc(OCCCN4CCN(C)CC4)c(OC)cc23)c(Cl)cc1Cl`, the viability (% of control) turned out to be 4.66%.

In the case of `Cc1nc(Nc2ncc(C(=O)Nc3c(C)cccc3Cl)s2)cc(N2CCN(CCO)CC2)n1`, the viability (% of control) amounted to 8.11%.

As to `C[C@@H](N)C1CCC(C(=O)Nc2ccncc2)CC1` (stereo partly specified), the viability (% of control) worked out at 91.3%.

Regarding `CCN(CCO)CCCC(C)Nc1ccnc2cc(Cl)ccc12` (stereo unspecified), the viability (% of control) is 114%.

`Cc1ccc(Nc2nccc(N(C)c3ccc4c(C)n(C)nc4c3)n2)cc1S(N)(=O)=O`: the viability (% of control) was 13.2%.

On to `Nc1cccc2c1CN(C1CCC(=O)NC1=O)C2=O` (stereo unspecified), for which the viability (% of control) is 102% [at 92.2 µM].

`Cc1ccc(NC(=O)c2ccc(CN3CCN(C)CC3)cc2)cc1Nc1nccc(-c2cccnc2)n1`: the viability (% of control) is 48.3%.

Regarding `CCN(CC)CCOc1ccc(Nc2ncc3cc(-c4c(Cl)cccc4Cl)c(=O)n(C)c3n2)cc1`, the viability (% of control) is 0.582%.

A further experiment in a line: Cell Proliferation Assay against the HBL1 Cell Line (AID 651646).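 Also: cells exposed to compound for 48 h before reading.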 As to conditions: HBL1 DLBCL cells; at 46.1 µM (top of the series) unless noted. The method in brief:
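HBL1 ABC DLBCL cells, 500/well in RPMI with 5% FBS, treated for 48 h at 37C. Viability read by CellTiter-Glo luminescence, normalized to DMSO as 100% and 9.2 uM bortezomib as 0%.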
In the case of `COc1cc2c(N3CCN(C(=O)Nc4ccc(OC(C)C)cc4)CC3)ncnc2cc1OCCCN1CCCCC1`, the viability, percent of control is 15.5%.

For `Cc1cccc(-c2[nH]ncc2-c2ccc3ncccc3n2)n1`, the viability, percent of control is 116% [at 92.2 µM].

As for `Cc1cccc(C#Cc2ccccc2)n1`, the viability, percent of control was 102%.

With `S=c1nc[nH]c2nc[nH]c12`, the viability, percent of control is 54.4% [at 92.2 µM].

As for `CC(C)C[C@H](NC(=O)[C@H](Cc1ccccc1)NC(=O)c1cnccn1)B(O)O`, the viability, percent of control came to 3.27%.

`CCOC(=O)C1=C(O)C(=O)N(Cc2ccccc2)C1`: the viability, percent of control came out at 107%.

As to `COc1cc(Nc2c(C#N)cnc3cc(OCCCN4CCN(C)CC4)c(OC)cc23)c(Cl)cc1Cl`, the viability, percent of control was 5.95%.

For the compound `Cc1nc(Nc2ncc(C(=O)Nc3c(C)cccc3Cl)s2)cc(N2CCN(CCO)CC2)n1`, the viability, percent of control stood at 27.1%.

For `C[C@@H](N)C1CCC(C(=O)Nc2ccncc2)CC1` (stereo partly specified), the viability, percent of control is 95.4%.

On to `CCN(CCO)CCCC(C)Nc1ccnc2cc(Cl)ccc12` (stereo unspecified), for which the viability, percent of control was found to be 121%.

Turning to `Cc1ccc(Nc2nccc(N(C)c3ccc4c(C)n(C)nc4c3)n2)cc1S(N)(=O)=O`, the viability, percent of control is 35.9%.

Turning to `Nc1cccc2c1CN(C1CCC(=O)NC1=O)C2=O` (stereo unspecified), the viability, percent of control came out at 121% [at 92.2 µM].

With `Cc1ccc(NC(=O)c2ccc(CN3CCN(C)CC3)cc2)cc1Nc1nccc(-c2cccnc2)n1`, the viability, percent of control was found to be 38%.

As for `CCN(CC)CCOc1ccc(Nc2ncc3cc(-c4c(Cl)cccc4Cl)c(=O)n(C)c3n2)cc1`, the viability, percent of control is 1.36%.
